The record followed here is PubChem BioAssay (NCI).

SMILES strings stand for the structures. This is part of a sample that, as a whole, favours compounds with a hit. Of some 83,000 tested, about 20% had one in any assay.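 Testing used 96-well plates and a 48-hour single-concentration exposure. Example: -40 means 40% of the starting cells died.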 Unmarked numbers belong to inactive results. The source made the active and inactive calls. The calls were made as follows: active = growth percent below 10; inactive = the rest.

Among the test systems are SR leukemia; RPMI-8226 leukemia; OVCAR-8 ovarian; OVCAR-5 ovarian; OVCAR-4 ovarian; SK-OV-3 ovarian; IGROV1 ovarian; OVCAR-3 ovarian; HS 578T breast; NCI/ADR-RES ovarian.
Assay in all cases: NCI-60 one-dose screen, 48 h (100 = growth as untreated, 0 = no growth, -100 = all killed)
Conditions in all cases: 10 µM unless noted

`NC(=O)C(=O)c1ccccc1NC=O`: the growth was 113% in the assay on SR leukemia; 105% with RPMI-8226 leukemia; 95.4% with OVCAR-8 ovarian; 102% in the assay on OVCAR-5 ovarian; 98.4% in the assay with OVCAR-4 ovarian; 97.4% in the assay on SK-OV-3 ovarian. Besides, the growth with IGROV1 ovarian is 94.8%; with OVCAR-3 ovarian, 110%; with HS 578T breast, 109%; with NCI/ADR-RES ovarian it was 89.6%.
As for `C=CC[Se]C(=O)Cc1c(C)n(C(=O)c2ccc(Cl)cc2)c2ccc(OC)cc12`, the growth was 2.02% (active) with SR leukemia; -25.8% (active) with RPMI-8226 leukemia; -38.1% (active) in the assay on OVCAR-8 ovarian; -44.7% (active) in the assay with OVCAR-5 ovarian; -50.7% (active) with OVCAR-4 ovarian; -83% (active) with SK-OV-3 ovarian. Further, the growth in the assay with IGROV1 ovarian was 2.4% (active); with OVCAR-3 ovarian it was -40.6% (active); in the assay on HS 578T breast, -12.7% (active); with NCI/ADR-RES ovarian it was -7.75% (active).
For the compound `Cc1cc(N2CCN(CCNc3ccnc4cc(Cl)ccc34)CC2)nc(N2CCOCC2)n1`, the growth was 3.62% (active) with SR leukemia; 35.3% with RPMI-8226 leukemia; 74.1% in the assay with OVCAR-8 ovarian; 92.9% with OVCAR-5 ovarian; 53.8% in the assay with OVCAR-4 ovarian; 85.2% with SK-OV-3 ovarian. Besides, the growth with IGROV1 ovarian is 66%; in the assay with OVCAR-3 ovarian, 73.1%; with HS 578T breast, 85.8%; with NCI/ADR-RES ovarian, 66.1%.
Take `c1csc(-c2ccc(CNc3c4ccccc4nc4ccccc34)cc2)c1`: the growth in the assay on SR leukemia is -43.7% (active); in the assay on RPMI-8226 leukemia it was -44.4% (active); in the assay on OVCAR-8 ovarian, 55.6%; with OVCAR-5 ovarian, 67.1%; in the assay with OVCAR-4 ovarian, 15.3%; in the assay with SK-OV-3 ovarian it was 65%. Further, the growth in the assay with IGROV1 ovarian was 10%; with OVCAR-3 ovarian it was 9.5% (active); in the assay on HS 578T breast, 60.6%; with NCI/ADR-RES ovarian, 11.2%.
For the compound `O=S(=O)(Nc1ccc(Cl)c(C(F)(F)F)c1)c1ccc(-c2cnc(C3CC3)o2)cc1`, the growth was 3.51% (active) in the assay on SR leukemia; 8.83% (active) in the assay on RPMI-8226 leukemia; 5.21% (active) in the assay with OVCAR-8 ovarian; 19.2% with OVCAR-5 ovarian; 25.7% in the assay with OVCAR-4 ovarian; 0.753% (active) in the assay on SK-OV-3 ovarian. In addition, the growth with IGROV1 ovarian was 24.3%; in the assay on OVCAR-3 ovarian, 9.38% (active); with HS 578T breast, -1.41% (active); in the assay on NCI/ADR-RES ovarian it was 2.96% (active).
As for `N#Cc1ccc2c(c1)C(=O)c1c-2n(CCCN)c(=O)c2cc([N+](=O)[O-])ccc12`, the growth is -52% (active) in the assay on SR leukemia; -45.5% (active) in the assay with RPMI-8226 leukemia; -71.6% (active) in the assay with OVCAR-8 ovarian; 16.6% with OVCAR-5 ovarian; -82% (active) in the assay with OVCAR-4 ovarian; -100% (active) with SK-OV-3 ovarian. For the same compound, the growth is -95.6% (active) in the assay with IGROV1 ovarian, -96.4% (active) in the assay on OVCAR-3 ovarian, -77.7% (active) with HS 578T breast and -36.3% (active) in the assay on NCI/ADR-RES ovarian.
`Fc1ccc(CNc2c3ccccc3nc3ccccc23)c(F)c1`: the growth was 25.2% with SR leukemia; 28.3% with RPMI-8226 leukemia; 40.2% in the assay on OVCAR-8 ovarian; 51.7% in the assay with OVCAR-5 ovarian; -8.19% (active) in the assay on OVCAR-4 ovarian; 59.8% in the assay on SK-OV-3 ovarian. For the same compound, the growth was 35.7% in the assay with IGROV1 ovarian, 70.2% with OVCAR-3 ovarian, 75.4% with HS 578T breast and 36.2% in the assay with NCI/ADR-RES ovarian.
For the compound `CCOC(=O)c1csc(NC(=O)COc2ccc(/C=C3\Oc4ccccc4C3=O)cc2)n1`, the growth is 37.9% in the assay with SR leukemia; 79.5% with RPMI-8226 leukemia; 84.7% with OVCAR-8 ovarian; 92.1% in the assay on OVCAR-5 ovarian; 81.6% in the assay on OVCAR-4 ovarian; 138% in the assay with SK-OV-3 ovarian. Also, the growth with IGROV1 ovarian is 6.55% (active); in the assay on OVCAR-3 ovarian, 93.2%; in the assay on HS 578T breast it was 91.1%; with NCI/ADR-RES ovarian it was 85.4%.
As to `Cn1ccnc1C(=O)/C=C/c1ccc(C(=O)Nc2ccc(Cl)cc2)cc1`, the growth with SR leukemia is -8.67% (active); with RPMI-8226 leukemia it was -8.46% (active); in the assay on OVCAR-8 ovarian, 14.3%; with OVCAR-5 ovarian, 12.6%; in the assay on OVCAR-4 ovarian it was 18.1%; in the assay on SK-OV-3 ovarian, 42.2%. The growth with IGROV1 ovarian was -22.4% (active); in the assay with OVCAR-3 ovarian it was -12.8% (active); with HS 578T breast it was 18.4%; with NCI/ADR-RES ovarian, 5.79% (active).
As for `O=[N+]([O-])c1ccc(O)cc1Br`, the growth in the assay on SR leukemia was 99.1%; in the assay on RPMI-8226 leukemia it was 91.4%; in the assay with OVCAR-8 ovarian, 100%; with OVCAR-5 ovarian, 94%; in the assay with OVCAR-4 ovarian, 89.3%; in the assay with SK-OV-3 ovarian it was 101%. Besides, the growth in the assay with IGROV1 ovarian is 101%; in the assay on OVCAR-3 ovarian, 106%; in the assay on HS 578T breast, 98.4%; in the assay with NCI/ADR-RES ovarian, 98.9%.
With `CCOC(=O)[C@@H]1CSC(CC)=C(C(=O)O)N1`, the growth with SR leukemia is -11.1% (active); in the assay on RPMI-8226 leukemia, -32% (active); in the assay with OVCAR-8 ovarian it was 101%; with OVCAR-5 ovarian, 107%; in the assay on OVCAR-4 ovarian it was 117%; in the assay with SK-OV-3 ovarian it was 69.1%. Besides, the growth in the assay with IGROV1 ovarian was 109%; in the assay on OVCAR-3 ovarian, 128%; with HS 578T breast, 109%; in the assay with NCI/ADR-RES ovarian it was 113%.
`CCN(CC)Cc1cc(C=C2C(=O)NC(=S)NC2=O)cc(OC)c1O`: the growth in the assay with SR leukemia was 109%; with RPMI-8226 leukemia, 110%; with OVCAR-8 ovarian it was 113%; in the assay with OVCAR-5 ovarian, 104%; in the assay on OVCAR-4 ovarian, 122%; in the assay with SK-OV-3 ovarian, 111%. The growth with IGROV1 ovarian was 112%; in the assay with OVCAR-3 ovarian, 114%; in the assay with HS 578T breast, 103%; in the assay with NCI/ADR-RES ovarian, 110%.
`O=C(C[C@]1(O)C(=O)Nc2ccccc21)c1cccc(C(F)(F)F)c1`: the growth in the assay on SR leukemia is 96.7%; with RPMI-8226 leukemia, 88.7%; in the assay with OVCAR-8 ovarian, 95.1%; in the assay on OVCAR-5 ovarian, 81.4%; in the assay on OVCAR-4 ovarian it was 91.3%; with SK-OV-3 ovarian it was 75.8%. Further, the growth is 67.6% in the assay on IGROV1 ovarian, 77.9% in the assay with OVCAR-3 ovarian, 90.3% in the assay on HS 578T breast and 94.7% in the assay on NCI/ADR-RES ovarian.
On to `CCOC(=O)c1cc(C(=O)c2cc(OC)c(OC)c(OC)c2)n2ncccc12`, for which the growth is 18.3% in the assay with SR leukemia; 19.3% in the assay on RPMI-8226 leukemia; 30.4% with OVCAR-8 ovarian; 63.1% with OVCAR-5 ovarian; 62.4% with OVCAR-4 ovarian; 26.4% in the assay with SK-OV-3 ovarian. The growth in the assay on IGROV1 ovarian was 47.2%; with OVCAR-3 ovarian, -15.2% (active); in the assay on HS 578T breast, 31.1%; with NCI/ADR-RES ovarian it was 3.34% (active).
